# Laboratory results: PubChem BioAssay AID2158 (National Center for Advancing Translational Sciences (NCATS), 2009)
# “And” between values parts separate entries of the source, which are not always exact repeats. Equal values may be shown once. Inconclusive results are not listed. The source made the active and inactive calls. Calls follow the shape of the dose curve; as a rule, active = well fitted inhibition curve with a large enough effect; inconclusive = small, poorly fitted or top-dose-only effect; inactive = no such curve, though single readings can be large or run the other way.
# Biological target: Cruzipain (Trypanosoma cruzi) (UniProt P25779)
# Assay: Confirmation qHTS Assay for Inhibitors of Cruzain; also: nearly all actives have a fitted effect of over 40% in size;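 as to activity change, negative = inhibition: plate controls were uninhibited enzyme control for no effect and buffer wells lacking enzyme for full effect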
# Details: purified cruzain, Z-FR-AMC fluorescence, 0.01% Triton
# How it was run: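 Purified cruzain, 1.5 nM, pre-incubated 15 min at room temperature with compound in 100 mM sodium acetate pH 5.5, 5 mM DTT, 0.01% Triton X-100. Then 2 uM Z-FR-AMC added; AMC fluorescence (ex 360/em 450 nm) increase over 60 s gave reaction progress.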
# Potency is read from the fitted curve at half-maximal effect.
# Chain of Cruzipain (Trypanosoma cruzi) (P25779 123-467 limits assumed): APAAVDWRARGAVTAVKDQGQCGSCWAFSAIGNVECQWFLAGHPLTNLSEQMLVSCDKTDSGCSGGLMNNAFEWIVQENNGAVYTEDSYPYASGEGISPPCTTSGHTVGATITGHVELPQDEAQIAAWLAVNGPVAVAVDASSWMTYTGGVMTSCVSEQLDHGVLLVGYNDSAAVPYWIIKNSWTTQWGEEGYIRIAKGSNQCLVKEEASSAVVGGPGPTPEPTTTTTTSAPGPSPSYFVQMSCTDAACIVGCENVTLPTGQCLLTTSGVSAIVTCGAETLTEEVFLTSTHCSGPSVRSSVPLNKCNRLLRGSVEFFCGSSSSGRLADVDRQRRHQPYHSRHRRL
SMILES,"activity change, negative = inhibition",Potency
CC1CCCN(c2ccc(C(=O)OCC(=O)N3c4ccccc4Sc4ccccc43)cc2[N+](=O)[O-])C1 (stereo not drawn),-7.68% (inactive),
O=C(CNC(=O)C(c1ccccc1)c1ccccc1)OCC(=O)c1cccc2ccccc12,17.8% (inactive),
Cc1ccccc1OCCCn1c(CCNC(=O)C2CCCCC2)nc2ccccc21,,1 µM (active)
COc1ccccc1N1CCN(C(=O)CN(c2ccccc2OC)S(=O)(=O)c2ccccc2)CC1,-10.1% (inactive),
CCN1CCN(CCCNC(=O)c2cc3c(s2)-c2ccccc2OC3)CC1,,15.8 µM (active)
Cn1c(C(=O)NCCN2CCCCCC2)cc2c(=O)n(C)c3ccccc3c21,,25.1 µM (active)
CCCCC(OC(=O)CNC(=O)c1ccccc1)C(=O)Nc1cc(C(F)(F)F)ccc1Cl (stereo not drawn),,8.91 µM (active)
O=C(NC1CC1)c1ccc2nc(-c3ccco3)c(-c3ccco3)nc2c1,,14.1 µM (active)
Cc1ccc2[nH]c(=O)c(CN(CCCO)Cc3nnnn3Cc3ccccc3)cc2c1,-13% (inactive),
COc1ccccc1-c1nn2c(-c3cc(C)[nH]n3)nnc2s1,-12.2% (inactive),
N#Cc1ccc(C(=O)NCC(=O)OC(C(=O)Nc2cc(C(F)(F)F)ccc2Cl)c2ccccc2)cc1 (stereo not drawn),,12.6 µM (active)
COc1ccc(C(F)(F)F)cc1NC(=O)C(OC(=O)CNC(=O)c1ccccc1)c1ccccc1 (stereo not drawn),,14.1 µM (active)
N#Cc1ccc(NC(=O)COC(=O)CNC(=O)C2CCCCC2)cc1,,14.1 µM (active)
O=c1cc(-c2ccccc2F)nc(-c2ccccc2F)o1,-25.6% (inactive),
CC(C)(C)OC(=O)NCc1nnc(-c2nc3ccccc3[nH]2)o1,-4.26% (inactive),
O=C(CNC(=O)c1ccc(-c2ccccc2)cc1)OC(C(=O)Nc1cc(C(F)(F)F)ccc1Cl)c1ccccc1 (stereo not drawn),-19.3% (inactive),
N#Cc1nc(N2CCCCC2)nc(N(c2ccccc2)c2ccccc2)n1,,2.24 µM (active)
Cc1ccccc1OCC(=O)NCC(=O)OCC(=O)c1ccc(F)cc1,-14.6% (inactive),
CCOc1nc(C#N)nc(N2CCOCC2)n1,,5.01 µM (active)

SMILES,"activity change, negative = inhibition",Potency
COc1nc(C#N)nc(N(C)C)n1,,6.31 µM (active) and 7.94 µM (active)
c1ccc(CN(Cc2ccccc2)Cc2nnc(-c3cc4ccccc4[nH]3)o2)cc1,-7.39% (inactive),
COc1cc(OC)c(-c2nn3c(-c4cc(C)[nH]n4)nnc3s2)cc1OC,-21.4% (inactive),
CC(C)(C)CNc1nc(C#N)nc(Nc2ccccc2)n1,,2 µM (active)
NNC(=O)Cn1c(SCc2ccccc2)nc2ccccc21,3.64% (inactive),
N#Cc1nc(NCC(F)F)c2ncn(-c3cccc(Cl)c3)c2n1,,0.0891 µM (active)
CNC(=O)c1ccc2nc(-c3cccc(C)c3)c(-c3cccc(C)c3)nc2c1,-24.1% (inactive),
O=C(N[C@@H](Cc1ccccc1)C(=O)CCl)OCc1ccccc1,,0.447 µM (active)
O=C(/C=C/c1ccc2c(c1)OCO2)Nc1ccc(-n2nncc2-c2ccccc2)cc1,,2.51 µM (active)
CC(C)(C)OC(=O)Cc1nnc(-c2cc3ccccc3[nH]2)s1,-10.9% (inactive),
CN(C)c1nc(C#N)nc(N(C)C)n1,,14.1 µM (active)
Cn1nc(-c2cccnc2)nc2c(=O)n(C)c(=O)nc1-2,,1.12 µM (active)
CC[C@@H](C)[C@H](NC(=O)OC(C)(C)C)c1nnc(S(=O)(=O)Cc2cc(C)ccc2C)o1,,14.1 µM (active)
CC(=O)NCCCc1ccc(C(=O)COC(=O)CNC(=O)c2ccc3ccccc3c2)cc1,-5.36% (inactive),
COc1ccc(-c2nn3c(-c4cc(-c5ccccc5)n[nH]4)nnc3s2)cc1OC,-9.95% (inactive),
O=C(NCCc1nc2ccccc2[nH]1)c1cc([N+](=O)[O-])cc([N+](=O)[O-])c1,,0.794 µM (active)
Cc1ccccc1Nc1nc(C#N)nc(NC2CCCC2)n1,,0.708 µM (active)
Cc1ccc(OCCNC(=O)CNC(=O)Cc2cccc3ccccc23)cc1,-1.3% (inactive),
Cc1ccc(C(=O)NCC(=O)OC(C(=O)Nc2cc(C(F)(F)F)ccc2Cl)c2ccccc2)cc1 (stereo not drawn),,7.94 µM (active)
